Assay [1] in a line: Nuclear factor erythroid 2-related factor 2/antioxidant responsive element (Nrf2/ARE) small molecule agonists: qHTS cell viability counter screen in human keratinocytes (AID 1919968; active means well fitted curve in the direction sought with a large enough effect in the repeat runs; an effect the other way counts as inactive or inconclusive; further: nearly all actives have a fitted effect of over 55% in size; further: potency means the concentration at half of the fitted maximal effect). The essentials:
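Cytotoxicity was multiplexed with the Nrf2/ARE luciferase assay in the same wells. Stably transfected HaCaT keratinocytes were treated with test compounds for 23 h at 37 C. Cell viability was then measured by CellTiter-Fluor fluorescence.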
In general terms: qHTS replaces the single test concentration by a dilution series.

Assay [2] can be described thus: Nuclear factor erythroid 2-related factor 2/antioxidant responsive element (Nrf2/ARE) small molecule agonists: luciferase reporter gene qHTS assay in human keratinocytes (AID 1919969). Further: nearly all actives have a fitted effect of over 35% in size. Further: potency means the concentration at half of the fitted maximal effect.
The nature of assay [3]: G protein-coupled receptor (GPCR) small molecule agonists, calcium flux assay: HEK293 wild type cell line counter screen (AID 1920065). The procedure, abridged:
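Seed cells, incubate 18 h (37 C, 5% CO2); add calcium dye, 1 h at 37 C; pin-transfer compounds, ATP control or DMSO; read fluorescence 480/540 nm each second for 3 min.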
(A change in cytosolic calcium serves as a functional read-out for many receptors and channels.)

Assay [4] can be described thus: p53 small molecule agonists, cell-based qHTS assay with human liver microsomes (AID 1963577). The essentials: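 Cells carrying a p53-responsive bla reporter were rested 5 h (37 C, 5% CO2) before compound transfer. Human liver microsomes plus NADPH, 0.5 mg/mL final apiece, supplied metabolism during the 16 h 37 C exposure.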
Assay [5] is described as follows: p53 small molecule agonists, cell-based qHTS assay with rat liver microsomes (AID 1963578). The essentials: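 Fluorescence from a beta-lactamase reporter under a p53 response element was measured after cells had been incubated 16 h at 37 C with test compound and rat liver microsomes plus NADPH (0.5 mg/mL final each).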
Assay [6] can be described thus: p53 small molecule agonists, cell-based qHTS assay with human liver microsomes: qHTS cell viability counter screen (AID 1963579). Further: nearly all actives have a fitted effect of over 45% in size. Further: potency means the concentration at half of the fitted maximal effect. The procedure, abridged: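 Seed p53RE-bla cells at 4,000 per well; incubate 5 h at 37 C; add compound, human liver microsomes and NADPH; incubate 16 h at 37 C; add CellTiter-Glo; after 30 min at room temperature, read luminescence.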
A short description of assay [7]: p53 small molecule agonists, cell-based qHTS assay: qHTS cell viability counter screen (AID 1963581). Further: nearly all actives have a fitted effect of over 45% in size. Further: potency means the concentration at half of the fitted maximal effect. The essentials: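 Viability was counter-screened in parallel with the p53 agonist reporter by measuring intracellular ATP luminescence in the same HCT-116 p53RE-bla wells after 16 h compound treatment at 37 C.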
For assay [8], the target named is 5-hydroxytryptamine receptor 2A (Homo sapiens) (UniProt P28223). The assay can be described thus: 5-hydroxytryptamine receptor 2A (HTR2A) small molecule antagonists, cell-based qHTS assay (AID 1963586). Further: nearly all actives have a fitted effect of over 45% in size. The procedure, abridged: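 CHO cells stably expressing human HTR2A were plated for 18 h at 37 C, then loaded with calcium dye for 1 h. Compounds were preincubated 5 min at room temperature before DOI (4 nM solution) was added. Kinetic fluorescence was read for 3 min.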
5-hydroxytryptamine receptor 2A (Homo sapiens), sequence (P28223 whole entry, looked up): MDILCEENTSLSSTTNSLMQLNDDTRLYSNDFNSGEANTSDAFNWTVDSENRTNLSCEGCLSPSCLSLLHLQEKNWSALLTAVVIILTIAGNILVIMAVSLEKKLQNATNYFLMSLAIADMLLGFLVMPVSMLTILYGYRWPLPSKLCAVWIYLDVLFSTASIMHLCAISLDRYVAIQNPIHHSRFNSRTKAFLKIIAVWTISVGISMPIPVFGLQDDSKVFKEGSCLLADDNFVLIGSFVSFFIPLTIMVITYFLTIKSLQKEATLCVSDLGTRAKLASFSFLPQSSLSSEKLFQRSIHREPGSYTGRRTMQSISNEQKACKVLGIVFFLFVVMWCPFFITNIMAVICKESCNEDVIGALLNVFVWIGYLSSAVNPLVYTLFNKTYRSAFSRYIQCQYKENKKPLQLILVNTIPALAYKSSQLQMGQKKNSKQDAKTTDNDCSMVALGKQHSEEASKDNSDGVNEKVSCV

The target in assay [9] is Muscarinic acetylcholine receptor M1 (Homo sapiens) (UniProt P11229). The assay can be described thus: Cholinergic receptor muscarinic 1 (CHRM1) small molecule antagonists, cell-based qHTS assay (AID 1963588). Further: nearly all actives have a fitted effect of over 40% in size. Further: potency means the concentration at half of the fitted maximal effect. The procedure, abridged:
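Compounds were tested at 15 concentrations in three independent runs. Dye-loaded CHRM1-CHO cells were exposed 5 min at room temperature before stimulation by acetylcholine added at 50nM. Intracellular calcium was read kinetically on FDSS for 3 min.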

Assay [10] has the same target. The assay can be described thus: Cholinergic receptor muscarinic 1 (CHRM1) small molecule agonists, cell-based qHTS assay (AID 1963589). Further: nearly all actives have a fitted effect of over 35% in size. The essentials:
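Cells were plated and incubated 18 h at 37 C/5% CO2, loaded with calcium dye for 1 h at 37 C, then treated with compounds in DMSO. Fluorescence was recorded kinetically at 1 sec intervals.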

A short description of assay [11]: cAMP Responsive Elements (CRE) small molecule agonists, cell-based qHTS assay (AID 1963590). The essentials: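 Cells carrying a CRE-driven beta-lactamase reporter (HEK 293T) are seeded, incubated overnight (18 h), and treated with test compounds for 3 h at 37 C; reporter activity is then detected with a FRET substrate after 2 h at room temperature.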
A short description of assay [12]: cAMP Responsive Elements (CRE) small molecule antagonists, cell-based qHTS assay (AID 1963591; active means well fitted inhibition curve with a large enough effect in the signal ratio in the repeat runs, not every such curve was filed as active; the % refers to the signal ratio). The essentials:
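Cells (CRE-bla HEK 293T, DMEM with 10% dialyzed FBS and 25 mM HEPES) are seeded and incubated 18 h. Compounds are added with NKH477 agonist at 0.25 uM final for 3 h, then FRET substrate for 2 h.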

In assay [13] the target is Beta-2 adrenergic receptor (Homo sapiens) (UniProt P07550). The assay can be described thus: Adrenergic beta2 receptor (ADRB2) small molecule agonists, cell-based qHTS assay (AID 1963593).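 Further: CHO cells stably overexpressing human ADRB2.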 The essentials:
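CHO cells stably over-expressing ADRB2 were plated overnight at 37C, then dosed with compounds plus a stimulation mix containing 100uM IBMX and 25uM Ro-20-1724 for 0.5hr at room temperature. cAMP was measured by HTRF competition, 1hr.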

In assay [14] the target is D(2) dopamine receptor (Homo sapiens) (UniProt P14416). The assay can be described thus: Dopamine D2 receptor (DRD2) small molecule agonists, cell-based qHTS assay (AID 1963594). Further: nearly all actives have a fitted effect of over 35% in size. The procedure, abridged: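 HEK293 cells stably expressing human DRD2, pre-treated with PDE inhibitor Ro20-1724 (0.1 mM final) and compound 10 min at room temperature, then stimulated with NKH477 (200nM […]) for 30 min. cAMP read by HTRF (665/620 nm).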
D(2) dopamine receptor (Homo sapiens), sequence (P14416 whole entry, looked up): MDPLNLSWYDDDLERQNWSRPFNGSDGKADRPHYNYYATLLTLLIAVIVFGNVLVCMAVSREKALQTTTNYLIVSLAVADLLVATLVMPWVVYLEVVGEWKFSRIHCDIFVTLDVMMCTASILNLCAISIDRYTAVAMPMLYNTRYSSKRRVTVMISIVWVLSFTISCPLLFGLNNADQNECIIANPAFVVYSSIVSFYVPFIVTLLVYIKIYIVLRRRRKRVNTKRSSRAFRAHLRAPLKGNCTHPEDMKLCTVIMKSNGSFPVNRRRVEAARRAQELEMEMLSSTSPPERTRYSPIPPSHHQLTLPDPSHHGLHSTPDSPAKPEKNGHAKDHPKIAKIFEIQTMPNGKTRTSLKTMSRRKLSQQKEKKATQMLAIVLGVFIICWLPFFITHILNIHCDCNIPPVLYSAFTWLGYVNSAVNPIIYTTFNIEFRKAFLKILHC

Assay [15] has the same target. The assay can be described thus: Dopamine D2 receptor (DRD2) small molecule antagonists, cell-based qHTS assay (AID 1963595; active means well fitted inhibition curve with a large enough effect in the signal ratio in the repeat runs, with a control signal flat; the % refers to the signal ratio). The essentials: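 HEK293 cells stably expressing DRD2, preincubated with 0.1 mM Ro20-1724 and compounds 10 min, were stimulated with 200 nM NKH477 plus 12 nM quinpirole for 30 min at room temperature; cAMP measured by HTRF (665/620 nm).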
The target of assay [16] is KiSS-1 receptor (Homo sapiens) (UniProt Q969F8). Description: Human kisspeptin (KISS1R) small molecule agonists, calcium flux assay in KISS1R-HEK293 cells (AID 1920064; active means well fitted curve in the direction sought with a large enough effect in the repeat runs; an effect the other way counts as inactive or inconclusive). The procedure, abridged:
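Agonist activity is monitored as intracellular calcium rise in engineered HEK293 cells carrying human KISS1R. Cells are dye-loaded for 1 h at 37 C before compound addition, and fluorescence is recorded for 3 min.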

Assay [17] can be described thus: p53 small molecule agonists, cell-based qHTS assay (AID 1963582; active means well fitted activation curve with a large enough effect in the signal ratio in the repeat runs, not every such curve was filed as active; the % refers to the signal ratio). The procedure, abridged: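 Cells carrying a p53-responsive bla reporter are treated with test compounds for 16 h at 37 C; beta-lactamase activity is then detected with LiveBLAzer B/G FRET substrate after 2 h at room temperature.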
In assay [18] the target is 5-hydroxytryptamine receptor 2A (Homo sapiens) (UniProt P28223). The assay can be described thus: 5-hydroxytryptamine receptor 2A (HTR2A) small molecule agonists, cell-based qHTS assay (AID 1963587). Further: nearly all actives have a fitted effect of over 30% in size. Further: potency means the concentration at half of the fitted maximal effect. The procedure, abridged: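 CHO cells stably expressing human HTR2A, plated 18 h, loaded with calcium dye 1 h at 37 C. Agonist mode: compounds added and intracellular calcium fluorescence recorded kinetically for 2 min at 1 sec intervals.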

Assay [19] addresses Beta-2 adrenergic receptor (Homo sapiens) (UniProt P07550). Description: Adrenergic beta2 receptor (ADRB2) small molecule antagonists, cell-based qHTS assay (AID 1963592). Further: series mostly up to about 92 µM; nearly all actives have a fitted effect of over 50% in size. The essentials: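 Assay format: CHO-ADRB2 cells, 18-20hr seeding at 37C/5% CO2, then compound plus 1nM isoproterenol agonist mix for 0.5hr RT. Homogeneous time-resolved fluorescence cAMP detection after 1hr, expressed as 665/615 nm ratio.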

Assay [20] in a line: p53 small molecule agonists, cell-based qHTS assay with rat liver microsomes: qHTS cell viability counter screen (AID 1963580). Further: nearly all actives have a fitted effect of over 45% in size. The essentials: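 After the beta-lactamase ratio was read, CellTiter-Glo was added to the same wells and luminescence measured at 30 min; cells had been treated 16 h at 37 C with compounds, rat liver microsomes and NADPH (0.5 mg/mL final each).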

“And” between values parts separate entries of the source, which are not always exact repeats. Identical values can stand only once. Inconclusive results are not listed. Some structures have more than one record in an assay (separate samples or runs), and their calls can disagree. The source made the active and inactive calls. Unless noted, the call rests on the fitted dose curve.

Beta-2 adrenergic receptor (Homo sapiens), sequence (P07550 whole entry, looked up): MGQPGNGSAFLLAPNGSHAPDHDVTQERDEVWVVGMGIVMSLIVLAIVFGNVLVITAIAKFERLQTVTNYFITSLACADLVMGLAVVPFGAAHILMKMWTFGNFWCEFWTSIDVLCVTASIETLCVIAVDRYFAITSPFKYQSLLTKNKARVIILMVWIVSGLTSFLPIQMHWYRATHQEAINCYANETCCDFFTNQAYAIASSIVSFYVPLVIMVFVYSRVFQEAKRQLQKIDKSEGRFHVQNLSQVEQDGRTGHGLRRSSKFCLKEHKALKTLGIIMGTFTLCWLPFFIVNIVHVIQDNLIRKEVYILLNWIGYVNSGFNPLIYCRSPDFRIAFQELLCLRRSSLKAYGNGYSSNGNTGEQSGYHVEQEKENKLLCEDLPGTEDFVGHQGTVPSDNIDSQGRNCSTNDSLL
KiSS-1 receptor (Homo sapiens), sequence (Q969F8 whole entry, looked up): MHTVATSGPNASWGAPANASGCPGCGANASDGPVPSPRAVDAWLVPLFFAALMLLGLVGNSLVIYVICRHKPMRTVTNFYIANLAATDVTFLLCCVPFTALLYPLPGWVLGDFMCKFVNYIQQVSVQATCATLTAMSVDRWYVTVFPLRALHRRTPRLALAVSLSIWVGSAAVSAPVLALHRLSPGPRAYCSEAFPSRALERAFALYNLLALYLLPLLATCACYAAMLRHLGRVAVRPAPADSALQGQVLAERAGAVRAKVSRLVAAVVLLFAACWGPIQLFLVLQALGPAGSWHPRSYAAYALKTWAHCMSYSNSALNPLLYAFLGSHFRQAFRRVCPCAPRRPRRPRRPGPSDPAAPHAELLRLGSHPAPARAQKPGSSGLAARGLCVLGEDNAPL
Muscarinic acetylcholine receptor M1 (Homo sapiens), sequence (P11229 whole entry, looked up): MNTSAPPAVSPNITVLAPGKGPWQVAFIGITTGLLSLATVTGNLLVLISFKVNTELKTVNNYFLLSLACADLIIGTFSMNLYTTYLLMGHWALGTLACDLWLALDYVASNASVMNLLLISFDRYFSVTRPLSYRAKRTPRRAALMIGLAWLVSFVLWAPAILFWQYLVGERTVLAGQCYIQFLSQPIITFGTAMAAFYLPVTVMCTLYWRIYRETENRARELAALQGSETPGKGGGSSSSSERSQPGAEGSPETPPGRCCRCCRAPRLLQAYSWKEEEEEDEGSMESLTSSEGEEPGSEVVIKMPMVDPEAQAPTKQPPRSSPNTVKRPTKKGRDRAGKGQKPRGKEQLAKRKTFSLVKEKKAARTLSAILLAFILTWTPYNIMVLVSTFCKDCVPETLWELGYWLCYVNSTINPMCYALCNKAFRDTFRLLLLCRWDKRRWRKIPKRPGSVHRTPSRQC

Take `CCCCCCCCCCCCCCCCn1cc[n+](C)c1`: the Potency entry in assay [1] is “inactive and 27.6 µM (active) and 13.7 µM (active)”; in [6], 37.1 µM (active) and inactive and 46.2 µM (active); in assay [7], 25.8 µM (active); in assay [9], “inactive and 950 nM (active) and 2.66 µM (active)”. In addition, the Potency result in [2], in assay [3], in [4], in [5], in assay [8] and in assay [10] was “inactive” throughout. In addition, the Potency result in [11], in assay [12], in [13], in assay [14] and in [15] was “inactive” in each case.

As for `CC1(C)[C@H](C(=O)O[C@H](C#N)c2cccc(Oc3ccccc3)c2)[C@@H]1C=C(Br)Br`, the Potency entry in assay [1], in assay [2], in [16], in [3], in assay [4] and in assay [5] was “inactive” in each case. Besides, the Potency result in assay [7], in assay [17], in assay [8], in assay [18], in [9] and in assay [10] was “inactive” in each case. Besides, the Potency entry in assay [11], in assay [12], in [19], in assay [14] and in assay [15] was “inactive” in each case.

For the compound `CC[n+]1ccccc1`, the Potency result in assay [1], in assay [2], in assay [16], in assay [3], in assay [6] and in assay [20] was “inactive” each time. Moreover, the Potency entry in assay [8], in [18], in assay [9], in [10], in assay [11] and in assay [12] was “inactive” each time. The Potency entry in assay [19], in assay [13], in [14] and in [15] was “inactive” each time.

Regarding `Nc1ccc(Cl)cc1N`, the Potency result in assay [1], in [3], in assay [5], in assay [6], in [20] and in [7] was “inactive” throughout. In addition, the Potency entry in assay [17], in assay [8], in [9], in assay [10], in assay [12] and in assay [19] was “inactive” throughout. The Potency entry in assay [13], in assay [14] and in assay [15] was “inactive” throughout. Besides, the Potency in assay [2] is 31.9 µM (active) and 19.3 µM (active); in assay [18], 20.3 µM (active) and 6.16 µM (active).

For the compound `COS(=O)(=O)c1ccc(C)cc1`, the Potency result in assay [1], in assay [2], in assay [16], in assay [3], in assay [4] and in assay [6] was “inactive” throughout. Also, the Potency entry in [20], in assay [7], in assay [17], in [8], in assay [18] and in assay [9] was “inactive” throughout. Further, the Potency entry in assay [10], in assay [11], in assay [12], in assay [19], in [14] and in assay [15] was “inactive” each time.

For the compound `OCC(O)CO`, the Potency result in [1], in [2], in assay [4], in [5], in assay [6] and in [20] was “inactive” each time. Further, the Potency entry in assay [7] and in assay [17] was “inactive” each time.

On to `Clc1ccc(C(Cl)(Cl)Cl)cn1`, for which the Potency entry in [1], in [2], in [16], in [4], in assay [5] and in assay [6] was “inactive” each time. The Potency result in assay [20], in [7], in assay [17], in assay [8], in [18] and in assay [9] was “inactive” in each case. Also, the Potency entry in assay [10], in assay [11], in [12], in [19], in assay [13] and in assay [14] was “inactive” in each case. In [15], the Potency entry is “inactive”.

Values taken from PubChem BioAssay (Tox21).
